# Test results from PubChem BioAssay (NCATS).
# Records with an inconclusive call do not appear. Values without a mark were called inactive. The source made the active and inactive calls. Calls follow the shape of the dose curve; as a rule, active = well fitted inhibition curve with a large enough effect; inconclusive = small, poorly fitted or top-dose-only effect; inactive = flat fitted curve, though single readings scatter.
# Key:
# CRL-7250 = normal cell line; experiment: Cytotoxic Profiling of Annotated Libraries Using Quantitative High-Throughput Screening (AID 1296008); details: Five cell lines viability, CellTiter-Glo ATP luminescence, 48-72 h; max response: hits give low values; also: potency is read from the fitted curve at half-maximal effect; as to max response: % is scaled to controls: 0 for no effect and ±100 for the full control effect
# Summary of the method: (§1)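 Compounds were pin-transferred onto cells and incubated 48 or 72 hr at 37 degree Celsius, 95% humidity. CellTiter-Glo was added, plates sat 10 min at room temperature, then ATP-coupled luminescence was imaged as the viability read-out.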
# HaCat [1] = experiment: as above; details: Five cell lines viability, CellTiter-Glo ATP luminescence, 48-72 h; max response: hits give low values
# Summary of the method: as §1
# NIH3T3 = experiment: as above; details: Five cell lines viability, CellTiter-Glo ATP luminescence, 48-72 h; max response: hits give low values
# Summary of the method: as §1
# HACAT [2] = experiment: qHTS assay to identify novel small-molecules to repurpose for Merkel cell carcinoma treatment (AID 1296009); details: MCC and control cell lines, CellTiter-Glo viability, 72 h; at 44.8 µM (top of the series) unless noted
# Summary of the method: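 Viability readout: ATP luminescence (CellTiter-Glo) after 72 hr drug exposure at 37 degree celsius. Dose-response format was 8 points for NPC and 11 points for MIPE; data normalized to in-plate controls.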
# KB-3-1 = experiment: Cytotoxic Profiling of Annotated Libraries Using Quantitative High-Throughput Screening (AID 1296008); details: Five cell lines viability, CellTiter-Glo ATP luminescence, 48-72 h; max response: hits give low values; also: potency is read from the fitted curve at half-maximal effect; as to max response: % is scaled to controls: 0 for no effect and ±100 for the full control effect
# Summary of the method: as §1
# Also: nearly all actives have a fitted effect of over 60% in size.
compound,measurement,setting,value
COc1cc2c(cc1O)C1(Cc3ccc4c(c3C1O)OCO4)[N+](C)([O-])CC2 (stereo not given),outcome,CRL-7250,inactive
same,max response,HaCat [1],-20.1%
same,max response,NIH3T3,-2.31%
C=C1C(=O)OC[C@@H]1C/C=C(\C)CC1CC(C)C(=O)O1 (stereo not given in full),max response,CRL-7250,-16.8%
same,max response,HaCat [1],2.44%
same,max response,NIH3T3,-3.27%
O=C(COc1ccc2ccccc2c1Br)Nc1cccnc1,max response,CRL-7250,-18.6%
same,outcome,HaCat [1],inactive
same,max response,NIH3T3,-5.04%
same,outcome,HACAT [2],inactive
C=C1/C(=C/C=C2\CCC[C@]3(C)[C@@H]([C@H](C)/C=C/[C@@H](C)C(C)C)CC[C@@H]23)C[C@@H](O)C[C@@H]1O,max response,CRL-7250,1.9%
same,outcome,HaCat [1],inactive; activator
same,Potency,NIH3T3,0.326 µM (active)
same,outcome,HACAT [2],inactive; activator
CCc1cccc(CC)c1-n1c(C=C(C)C)c(C(=O)N2CCNCC2)cc(-c2nc(-c3ccc(C(F)(F)F)cc3)cs2)c1=O,outcome,CRL-7250,inactive
same,max response,HaCat [1],-5.33%
same,max response,NIH3T3,-4.22%
CCCn1ncc(CN2CCCC(C(=O)c3cccc(OC(C)C)c3)C2)c1C (stereo not given),max response,CRL-7250,-26.8%
same,max response,HaCat [1],4.33%
same,max response,NIH3T3,-15.4%
COC(=O)c1cc(Br)cnc1N1CCC(NC2CCCCC2)C(O)C1 (stereo not given),outcome,CRL-7250,inactive
same,max response,HaCat [1],-7.79%
same,outcome,NIH3T3,inactive
CCc1cc2c(cc1CC)CC(NCC(O)c1ccc(O)c3[nH]c(=O)ccc13)C2 (stereo not given),outcome,CRL-7250,inactive
same,max response,HaCat [1],2.19%
same,max response,NIH3T3,2.82%
CC(C)=C[C@@H]1[C@H](CO[C@@H]2O[C@H](CO)[C@@H](O)[C@H](O)[C@H]2O)C1(C)C,outcome,CRL-7250,inactive
same,outcome,HaCat [1],inactive
same,max response,NIH3T3,4.21%
same,outcome,HACAT [2],inactive
CO[C@H]1[C@@H](O)[C@H](O[C@H]2CC[C@@]3(C)C(CCC4C3CC[C@]35COC6(COC(=O)C6)C3CCC45O)C2)O[C@@H](C)[C@@H]1OC1OC(CO)C(OC2OC(CO)C(O)C(O)C2O)C(O)C1O (stereo not given in full),Potency,CRL-7250,3.48 µM (active)
same,max response,HaCat [1],-26.8%
same,outcome,NIH3T3,inactive
C/C=C/[C@@H]1C=C[C@@H]2C[C@H](C)CC[C@H]2[C@]1(C)/C(O)=C1/C(=O)[C@@H](CO)N(C)C1=O,outcome,CRL-7250,inactive
same,max response,HaCat [1],3.96%
same,outcome,NIH3T3,inactive
Clc1ccc(Cn2c(Cc3ccccc3)nc3ccccc32)cc1,max response,CRL-7250,-7.75%
same,outcome,HaCat [1],inactive
same,max response,NIH3T3,-0.247%
same,outcome,HACAT [2],inactive
CS(=O)(=O)Nc1ccc2oc3c(OC(F)F)ccc(C(=O)Nc4c(Cl)cncc4Cl)c3c2c1,max response,CRL-7250,-13.5%
same,max response,NIH3T3,-9.63%
O=C(Nc1ccccc1Br)NC1CCN(c2ccc(C(F)(F)F)cn2)C1 (stereo not given),outcome,CRL-7250,inactive
same,max response,KB-3-1,-16.5%
same,max response,NIH3T3,-7.45%
